# Like-named read-outs stand apart in the source and are kept apart here.
# Key:
# MARK3 = conditions: read-out: apparent Kd, n = 1
# MARK4 = conditions: read-out: apparent Kd, n = 1
# [1] = compound concentrations:100 nM and 1000 nM (sheet 'Lestaurtinib' of Supplementary Table 1),run:Lestaurtinib_02473_R3,Plate:MR010
# [2] = compound concentrations:100 nM and 1000 nM (sheet 'Lestaurtinib' of Supplementary Table 1),run:Lestaurtinib_02482_R2,Plate:MR011
# [3] = compound concentrations:100 nM and 1000 nM (sheet 'Lestaurtinib' of Supplementary Table 1),run:Lestaurtinib_02482_R3,Plate:MR011
# [4] = compound concentrations:100 nM and 1000 nM (sheet 'Lestaurtinib' of Supplementary Table 1),run:Lestaurtinib_02487_R1,Plate:MR012
# [5] = compound concentrations:100 nM and 1000 nM (sheet 'Lestaurtinib' of Supplementary Table 1),run:Lestaurtinib_02487_R2,Plate:MR012
# [6] = compound concentrations:100 nM and 1000 nM (sheet 'Lestaurtinib' of Supplementary Table 1),run:Lestaurtinib_02496_R2,Plate:MR013
# [7] = compound concentrations:100 nM and 1000 nM (sheet 'Lestaurtinib' of Supplementary Table 1),run:Lestaurtinib_02496_R3,Plate:MR013
# [8] = compound concentrations:100 nM and 1000 nM (sheet 'Lestaurtinib' of Supplementary Table 1),run:Lestaurtinib_02566_R1,Plate:MR014
# [9] = compound concentrations:100 nM and 1000 nM (sheet 'Lestaurtinib' of Supplementary Table 1),run:Lestaurtinib_02572_R1,Plate:MR015
# [10] = compound concentrations:100 nM and 1000 nM (sheet 'Lestaurtinib' of Supplementary Table 1),run:Lestaurtinib_02577_R1,Plate:MR016
# [11] = compound concentrations:100 nM and 1000 nM (sheet 'Lestaurtinib' of Supplementary Table 1),run:Lestaurtinib_02577_R3,Plate:MR016
# [12] = compound concentrations:100 nM and 1000 nM (sheet 'Lestaurtinib' of Supplementary Table 1),run:Lestaurtinib_02584_R3,Plate:MR017
# [13] = compound concentrations:100 nM and 1000 nM (sheet 'Lestaurtinib' of Supplementary Table 1),run:Lestaurtinib_02606_R3,Plate:MR019
# [14] = compound concentrations:100 nM and 1000 nM (sheet 'Lestaurtinib' of Supplementary Table 1),run:Lestaurtinib_02624_R2,Plate:MR020
substance,measurement,setting,value
Lestaurtinib,potency estimated from few doses,"MARK3; compound concentrations:100 nM and 1000 nM (sheet 'Lestaurtinib' of Supplementary Table 1),run:Lestaurtinib_02443_R3,Plate:MR009",217 nM
same,potency estimated from few doses,MARK3; [1],98.5 nM
same,potency estimated from few doses,MARK3; [2],158 nM
same,potency estimated from few doses,MARK3; [3],140 nM
same,potency estimated from few doses,MARK3; [4],153 nM
same,potency estimated from few doses,MARK3; [5],200 nM
same,potency estimated from few doses,"MARK3; compound concentrations:100 nM and 1000 nM (sheet 'Lestaurtinib' of Supplementary Table 1),run:Lestaurtinib_02487_R3,Plate:MR012",172 nM
same,potency estimated from few doses,MARK3; [6],153 nM
same,potency estimated from few doses,MARK3; [7],146 nM
same,potency estimated from few doses,MARK3; [8],140 nM
same,potency estimated from few doses,MARK3; [9],140 nM
same,potency estimated from few doses,"MARK3; compound concentrations:100 nM and 1000 nM (sheet 'Lestaurtinib' of Supplementary Table 1),run:Lestaurtinib_02572_R2,Plate:MR015",162 nM
same,potency estimated from few doses,MARK3; [10],158 nM
same,potency estimated from few doses,"MARK3; compound concentrations:100 nM and 1000 nM (sheet 'Lestaurtinib' of Supplementary Table 1),run:Lestaurtinib_02577_R2,Plate:MR016",224 nM
same,potency estimated from few doses,MARK3; [11],259 nM
same,potency estimated from few doses,MARK3; [12],211 nM
same,potency estimated from few doses,"MARK3; compound concentrations:100 nM and 1000 nM (sheet 'Lestaurtinib' of Supplementary Table 1),run:Lestaurtinib_02601_R2,Plate:MR018",184 nM
same,potency estimated from few doses,"MARK3; compound concentrations:100 nM and 1000 nM (sheet 'Lestaurtinib' of Supplementary Table 1),run:Lestaurtinib_02606_R2,Plate:MR019",131 nM
same,potency estimated from few doses,MARK3; [13],162 nM
same,potency estimated from few doses,"MARK3; compound concentrations:100 nM and 1000 nM (sheet 'Lestaurtinib' of Supplementary Table 1),run:Lestaurtinib_02624_R1,Plate:MR020",146 nM
same,potency estimated from few doses,MARK3; [14],143 nM
same,potency estimated from few doses,"MARK3; compound concentrations:100 nM and 1000 nM (sheet 'Lestaurtinib' of Supplementary Table 1),run:Lestaurtinib_02724_R1,Plate:MR021",157 nM
same,potency estimated from few doses,"MARK3; compound concentrations:100 nM and 1000 nM (sheet 'Lestaurtinib' of Supplementary Table 1),run:Lestaurtinib_02724_R2,Plate:MR021",180 nM
same,potency estimated from few doses,"MARK3; compound concentrations:100 nM and 1000 nM (sheet 'Lestaurtinib' of Supplementary Table 1),run:Lestaurtinib_02724_R3,Plate:MR021",163 nM
same,potency estimated from few doses,"MARK3; compound concentrations:100 nM and 1000 nM (sheet 'Lestaurtinib' of Supplementary Table 1),run:Lestaurtinib_02752_R3,Plate:MR025",189 nM
same,potency estimated from few doses,"MARK3; compound concentrations:100 nM and 1000 nM (sheet 'Lestaurtinib' of Supplementary Table 1),run:Lestaurtinib_02765_R3,Plate:MR026",143 nM
same,potency estimated from few doses,"MARK3; compound concentrations:100 nM and 1000 nM (sheet 'Lestaurtinib' of Supplementary Table 1),run:Lestaurtinib_02766_R3,Plate:MR027",137 nM
same,potency estimated from few doses,"MARK3; compound concentrations:100 nM and 1000 nM (sheet 'Lestaurtinib' of Supplementary Table 1),run:Lestaurtinib_02768_R3,Plate:MR028",136 nM
same,potency estimated from few doses,"MARK3; compound concentrations:100 nM and 1000 nM (sheet 'Lestaurtinib' of Supplementary Table 1),run:Lestaurtinib_02795_R1,Plate:MR022",154 nM
same,potency estimated from few doses,"MARK3; compound concentrations:100 nM and 1000 nM (sheet 'Lestaurtinib' of Supplementary Table 1),run:Lestaurtinib_02795_R2,Plate:MR022",141 nM
same,potency estimated from few doses,"MARK3; compound concentrations:100 nM and 1000 nM (sheet 'Lestaurtinib' of Supplementary Table 1),run:Lestaurtinib_02795_R3,Plate:MR022",268 nM
same,potency estimated from few doses,"MARK3; compound concentrations:100 nM and 1000 nM (sheet 'Lestaurtinib' of Supplementary Table 1),run:Lestaurtinib_02896_R1,Plate:MR030",142 nM
same,potency estimated from few doses,"MARK3; compound concentrations:100 nM and 1000 nM (sheet 'Lestaurtinib' of Supplementary Table 1),run:Lestaurtinib_02896_R3,Plate:MR030",159 nM
same,potency estimated from few doses,"MARK3; compound concentrations:100 nM and 1000 nM (sheet 'Lestaurtinib' of Supplementary Table 1),run:Lestaurtinib_03172_R1,Plate:MR031",161 nM
same,potency estimated from few doses,"MARK3; compound concentrations:100 nM and 1000 nM (sheet 'Lestaurtinib' of Supplementary Table 1),run:Lestaurtinib_03172_R2,Plate:MR031",207 nM
same,potency estimated from few doses,"MARK3; compound concentrations:100 nM and 1000 nM (sheet 'Lestaurtinib' of Supplementary Table 1),run:Lestaurtinib_03172_R3,Plate:MR031",146 nM
same,potency estimated from few doses,"MARK3; compound concentrations:100 nM and 1000 nM (sheet 'Lestaurtinib' of Supplementary Table 1),run:Lestaurtinib_03260_R1,Plate:MR033",381 nM
same,potency estimated from few doses,"MARK3; compound concentrations:100 nM and 1000 nM (sheet 'Lestaurtinib' of Supplementary Table 1),run:Lestaurtinib_03260_R2,Plate:MR033",379 nM
same,potency estimated from few doses,"MARK3; compound concentrations:100 nM and 1000 nM (sheet 'Lestaurtinib' of Supplementary Table 1),run:Lestaurtinib_03260_R3,Plate:MR033",184 nM
same,potency estimated from few doses,"MARK4; compound concentrations:100 nM and 1000 nM (sheet 'Lestaurtinib' of Supplementary Table 1),run:Lestaurtinib_02339_R2,Plate:MR001",165 nM
same,potency estimated from few doses,"MARK4; compound concentrations:100 nM and 1000 nM (sheet 'Lestaurtinib' of Supplementary Table 1),run:Lestaurtinib_02339_R3,Plate:MR001",385 nM
same,potency estimated from few doses,"MARK4; compound concentrations:100 nM and 1000 nM (sheet 'Lestaurtinib' of Supplementary Table 1),run:Lestaurtinib_02364_R1,Plate:MR002",73 nM
same,potency estimated from few doses,"MARK4; compound concentrations:100 nM and 1000 nM (sheet 'Lestaurtinib' of Supplementary Table 1),run:Lestaurtinib_02367_R2,Plate:MR003",79.7 nM
same,potency estimated from few doses,"MARK4; compound concentrations:100 nM and 1000 nM (sheet 'Lestaurtinib' of Supplementary Table 1),run:Lestaurtinib_02367_R3,Plate:MR003",85.1 nM
same,potency estimated from few doses,"MARK4; compound concentrations:100 nM and 1000 nM (sheet 'Lestaurtinib' of Supplementary Table 1),run:Lestaurtinib_02381_R3,Plate:MR004",209 nM
same,potency estimated from few doses,"MARK4; compound concentrations:100 nM and 1000 nM (sheet 'Lestaurtinib' of Supplementary Table 1),run:Lestaurtinib_02422_R1,Plate:MR006",74.8 nM
same,potency estimated from few doses,"MARK4; compound concentrations:100 nM and 1000 nM (sheet 'Lestaurtinib' of Supplementary Table 1),run:Lestaurtinib_02422_R3,Plate:MR006",86.4 nM
same,potency estimated from few doses,"MARK4; compound concentrations:100 nM and 1000 nM (sheet 'Lestaurtinib' of Supplementary Table 1),run:Lestaurtinib_02437_R1,Plate:MR007",974 nM
same,potency estimated from few doses,"MARK4; compound concentrations:100 nM and 1000 nM (sheet 'Lestaurtinib' of Supplementary Table 1),run:Lestaurtinib_02438_R3,Plate:MR008",83.1 nM
same,potency estimated from few doses,"MARK4; compound concentrations:100 nM and 1000 nM (sheet 'Lestaurtinib' of Supplementary Table 1),run:Lestaurtinib_02443_R2,Plate:MR009",93.4 nM
same,potency estimated from few doses,"MARK4; compound concentrations:100 nM and 1000 nM (sheet 'Lestaurtinib' of Supplementary Table 1),run:Lestaurtinib_02473_R1,Plate:MR010",84.5 nM
same,potency estimated from few doses,MARK4; [1],59.7 nM
same,potency estimated from few doses,MARK4; [2],86.4 nM
same,potency estimated from few doses,MARK4; [3],83.9 nM
same,potency estimated from few doses,MARK4; [4],703 nM
same,potency estimated from few doses,MARK4; [5],162 nM
same,potency estimated from few doses,MARK4; [6],83.9 nM
same,potency estimated from few doses,MARK4; [7],668 nM
same,potency estimated from few doses,MARK4; [8],708 nM
same,potency estimated from few doses,"MARK4; compound concentrations:100 nM and 1000 nM (sheet 'Lestaurtinib' of Supplementary Table 1),run:Lestaurtinib_02566_R2,Plate:MR014",36.8 nM
same,potency estimated from few doses,"MARK4; compound concentrations:100 nM and 1000 nM (sheet 'Lestaurtinib' of Supplementary Table 1),run:Lestaurtinib_02566_R3,Plate:MR014",497 nM
same,potency estimated from few doses,MARK4; [9],115 nM
same,potency estimated from few doses,MARK4; [10],141 nM
same,potency estimated from few doses,MARK4; [11],199 nM
same,potency estimated from few doses,"MARK4; compound concentrations:100 nM and 1000 nM (sheet 'Lestaurtinib' of Supplementary Table 1),run:Lestaurtinib_02584_R1,Plate:MR017",85.5 nM
same,potency estimated from few doses,"MARK4; compound concentrations:100 nM and 1000 nM (sheet 'Lestaurtinib' of Supplementary Table 1),run:Lestaurtinib_02584_R2,Plate:MR017",74.7 nM
same,potency estimated from few doses,MARK4; [12],80.1 nM
same,potency estimated from few doses,"MARK4; compound concentrations:100 nM and 1000 nM (sheet 'Lestaurtinib' of Supplementary Table 1),run:Lestaurtinib_02601_R1,Plate:MR018",90.9 nM
same,potency estimated from few doses,"MARK4; compound concentrations:100 nM and 1000 nM (sheet 'Lestaurtinib' of Supplementary Table 1),run:Lestaurtinib_02601_R3,Plate:MR018",93.4 nM
same,potency estimated from few doses,MARK4; [13],115 nM
same,potency estimated from few doses,MARK4; [14],84.3 nM
same,potency estimated from few doses,"MARK4; compound concentrations:100 nM and 1000 nM (sheet 'Lestaurtinib' of Supplementary Table 1),run:Lestaurtinib_02624_R3,Plate:MR020",78.4 nM
